# From PubChem BioAssay (NCATS)
# Inconclusive results are not listed. A call without a number means that no potency is given here. Values without a mark were called inactive. Activity calls are given as the source filed them. Unless noted, calls follow the shape of the dose curve; as a rule, active = well fitted curve in the direction sought with a large enough effect; inconclusive = small, poorly fitted or top-dose-only effect, or another doubt; inactive = no such curve, though single readings can be large; an effect the other way counts as inactive or inconclusive.
# Assays:
# [1] = biological target: Aldehyde dehydrogenase, mitochondrial (Homo sapiens) (UniProt P05091); experiment: qHTS for Inhibitors of the Aldehyde Dehydrogenase Family (ALDH2) Validation screens (AID 2061302; active = well fitted inhibition curve with a large enough effect; title and protocol of this record describe different tests)
# [2] = BET inhibitor-based combinations targeting novel dependencies in MECOM-rearranged (r) AML: SET-2 cell line (AID 2202231); details: SET-2 AML cells viability, CellTiter-Glo luminescence, 48 h; viability: stronger effect = lower value, concentration not given here; also: nearly all actives have a fitted effect of over 35% in size; also: potency is read from the fitted curve at half-maximal effect
# Method in brief: (§1)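 Each compound was tested at eleven concentrations on cells seeded at 500/well. After two days' incubation, ATP-based luminescence reported viability; responses relative to DMSO and blank wells yielded AUC and cell-line-centred Z-AUC.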
# [3] = BET inhibitor-based combinations targeting novel dependencies in MECOM-rearranged (r) AML: OCI-AML3 cell line (AID 2202232); details: Potency: OCI-AML3 viability; also: nearly all actives have a fitted effect of over 35% in size; also: potency is read from the fitted curve at half-maximal effect
# Method in brief: as §1
# [4] = BET inhibitor-based combinations targeting novel dependencies in MECOM-rearranged (r) AML: MV-4-11 cell line (AID 2202233); also: nearly all actives have a fitted effect of over 45% in size; also: potency is read from the fitted curve at half-maximal effect
# Method in brief: (§2)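 First, 500 cells per well were seeded; next, drugs were pinned as 11-point doses; then plates sat 48 hr in the incubator; finally CellTiter-Glo was added and luminescence read, with AUC and Z-AUC computed.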
# [5] = BET inhibitor-based combinations targeting novel dependencies in MECOM-rearranged (r) AML: UCSD-AML1 cell line (AID 2202235); also: potency is read from the fitted curve at half-maximal effect; nearly all actives have a fitted effect of over 40% in size
# Method in brief: as §2
# [6] = BET inhibitor-based combinations targeting novel dependencies in MECOM-rearranged (r) AML: AML-191 cell line (AID 2202236; also: potency is read from the fitted curve at half-maximal effect; nearly all actives have a fitted effect of over 35% in size)
# Method in brief: as §1
# [7] = BET inhibitor-based combinations targeting novel dependencies in MECOM-rearranged (r) AML: AML-194 cell line (AID 2202237; also: nearly all actives have a fitted effect of over 40% in size; also: potency is read from the fitted curve at half-maximal effect)
# Method in brief: as §1
# [8] = qHTS for Inhibitors of the Aldehyde Dehydrogenase Family (ALDH1A2, ALDH1A3, ALDH2, ALDH3A1) (AID 2061307); also: nearly all actives have a fitted effect of over 50% in size
# [9] = biological target: Aldehyde dehydrogenase, mitochondrial (Homo sapiens) (UniProt P05091); experiment: qHTS for Inhibitors of the Aldehyde Dehydrogenase Family (ALDH2) Primary screen (AID 2061308); also: nearly all actives have a fitted effect of over 55% in size; also: potency is read from the fitted curve at half-maximal effect
# [10] = biological target: Retinaldehyde dehydrogenase 3 (Homo sapiens) (UniProt P47895); experiment: qHTS for Inhibitors of the Aldehyde Dehydrogenase Family (ALDH1A3) Confirmatory screens (AID 2061311); also: nearly all actives have a fitted effect of over 60% in size; also: potency is read from the fitted curve at half-maximal effect
# [11] = biological target: Retinal dehydrogenase 2 (Homo sapiens) (UniProt O94788); experiment: qHTS for Inhibitors of the Aldehyde Dehydrogenase Family (ALDH1A2) Confirmation screens (AID 2061314); also: nearly all actives have a fitted effect of over 65% in size; also: potency is read from the fitted curve at half-maximal effect
# [12] = biological target: Aldehyde dehydrogenase 1A1 (Homo sapiens) (UniProt P00352); experiment: qHTS for Inhibitors of the Aldehyde Dehydrogenase Family (ALDH1A1) Confirmatory screens (AID 2061316); also: nearly all actives have a fitted effect of over 65% in size; also: potency is read from the fitted curve at half-maximal effect
# [13] = biological target: Aldehyde dehydrogenase, mitochondrial (Homo sapiens) (UniProt P05091); experiment: qHTS for Inhibitors of the Aldehyde Dehydrogenase Family (ALDH2) Confirmatory screens (AID 2061303; active = well fitted inhibition curve with a large enough effect; title and protocol of this record describe different tests; also: nearly all actives have a fitted effect of over 45% in size; also: potency is read from the fitted curve at half-maximal effect)
# [14] = biological target: Retinaldehyde dehydrogenase 3 (Homo sapiens) (UniProt P47895); experiment: qHTS for Inhibitors of the Aldehyde Dehydrogenase Family (ALDH1A3) Primary screen (AID 2061315)
# [15] = biological target: Retinaldehyde dehydrogenase 3 (Homo sapiens) (UniProt P47895); experiment: qHTS for Inhibitors of the Aldehyde Dehydrogenase Family (ALDH1A3) Validation screen (AID 2061312); also: nearly all actives have a fitted effect of over 45% in size
# [16] = BET inhibitor-based combinations targeting novel dependencies in MECOM-rearranged (r) AML: HNT-34 cell line (AID 2202234); also: nearly all actives have a fitted effect of over 35% in size
# Method in brief: as §2
smiles,measurement,setting,value
C=C(C)[C@H]1Cc2c(ccc3c2O[C@@H]2COc4cc(OC)c(OC)cc4[C@@H]2C3=O)O1,Potency,[1],inactive
same,Potency,[2],1.18 µM (active)
same,Potency,[3],332 nM (active)
same,Potency,[4],417 nM (active)
same,Potency,[5],934 nM (active)
same,Potency,[6],934 nM (active)
same,Potency,[7],934 nM (active)
CC1=C(C)C(=O)C(CC[C@](C)(O)CCC[C@H](C)CCC[C@H](C)CCCC(C)C)=C(C)C1=O,Potency,[8],inactive
same,Potency,[9],inactive
same,Potency,[10],10.1 µM (active)
same,Potency,[11],4.49 µM (active)
same,Potency,[12],inactive
CCc1nn2c(=O)cc(C3=CCNCC3)nc2s1,Potency,[8],inactive
CCOc1ccc(CCNC(=O)c2cc3cnccc3n2Cc2cccc(C)n2)cc1OCC,Potency,[13],inactive
same,Potency,[9],inactive
same,Potency,[14],inactive
same,Potency,[12],inactive
COc1cc(O)c2c(c1)CCC[C@@H](O)[C@H](O)C(=O)/C=C\C[C@H](C)OC2=O,Potency,[13],inactive
same,Potency,[9],inactive
same,Potency,[10],inactive
same,Potency,[11],inactive
same,Potency,[14],inactive
N[C@@]1(c2ccccc2Cl)CCC=CC1=O,Potency,[8],inactive
CC(=O)N(C)CC#CCN1CCC(O)CC1,Potency,[8],inactive
O=c1[nH]c(CN2CCNCC2)nc2ccccc12,Potency,[8],inactive
NCC(CC(=O)O)c1ccc(Cl)cc1 (stereo unspecified),Potency,[1],inactive
same,Potency,[15],inactive
N#Cc1c(-c2cccc(-c3no[n+]([O-])c3C#N)c2)no[n+]1[O-],Potency,[13],1.27 µM (active)
same,Potency,[9],282 nM (active)
same,Potency,[11],1.27 µM (active)
same,Potency,[14],inactive
same,Potency,[12],12.7 µM (active)
CNc1ccc2oc(C[C@H]3O[C@@]4(CC[C@H]3C)O[C@H]([C@H](C)C(=O)c3ccc[nH]3)[C@H](C)C[C@H]4C)nc2c1C(=O)O,Potency,[1],inactive
same,Potency,[15],inactive
CC(=O)OCC1=C(C(=O)O)N2C(=O)C(NC(=O)CCCC(N)C(=O)O)C2SC1 (stereo unspecified),Potency,[13],inactive
same,Potency,[10],inactive
COc1ccc(-c2nc(CS(=O)CC(=O)N3CCC4(CC3)OCCO4)c(C)o2)cc1 (stereo unspecified),Potency,[8],inactive
CCCCCn1c(C)c(C(=O)c2ccc(OC)c3ccccc23)c2ccccc21,Potency,[8],inactive
CCC1(c2ccc(N)cc2)CCC(=O)NC1=O (stereo unspecified),Potency,[1],inactive
same,Potency,[15],inactive
same,viability,[2],114%
same,Potency,[16],inactive
CCOc1ccc(CCNC(=O)c2cc3ccncc3n2Cc2cccc(C)n2)cc1OCC,Potency,[8],inactive
same,Potency,[9],inactive
same,Potency,[14],inactive
same,Potency,[12],inactive
CC(=O)N1N=C(c2ccc(N)cc2)c2cc3c(cc2C[C@H]1C)OCO3,Potency,[9],inactive
same,Potency,[15],inactive
same,Potency,[14],inactive
same,Potency,[3],inactive
same,Potency,[4],inactive
same,Potency,[7],inactive
CC(=O)OCC(N)C(=O)c1ccccc1 (stereo unspecified),Potency,[9],inactive
COC1CC(OC2CCC3(C)C(CCC4C3CCC3(C)C(C5=CC(=O)OC5)C(OC(C)=O)CC43O)C2)OC(C)C1OC1OC(CO)C(O)C(O)C1O (stereo unspecified),Potency,[9],inactive
COc1ccc(C(C)(C)C)cc1CN[C@H]1C2CCN(CC2)[C@H]1C(c1ccccc1)c1ccccc1,Potency,[9],inactive
same,Potency,[15],inactive
same,Potency,[14],inactive
COc1ccccc1CN[C@H]1C2CCN(CC2)[C@H]1C(c1ccccc1)c1ccccc1,Potency,[9],inactive
same,Potency,[15],inactive
same,Potency,[14],inactive
COC1CC(OC2CCC3(C=O)C(CCC4C3CCC3(C)C(C5=CC(=O)OC5)CCC43O)C2)OC(C)C1O (stereo unspecified),Potency,[9],inactive
